Consider 38 compounds from PubChem BioAssay (NCI).

The panel holds about 83,000 compounds, 20% with a hit somewhere; the sample as a whole holds those more often.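 Assay: single dose, 48 h. Readout: percent growth (0 = no net growth; negative = cell death). Active: <10.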 Values without a mark were called inactive. Active and inactive are the calls of the source.

In this assay the test system is LOX IMVI melanoma. Briefly: NCI-60 one-dose screen, 48 h (100 = growth as untreated, 0 = no growth, -100 = all killed). The note with it: 10 µM unless noted.
Turning to `CCN(CC)CC#CCOC(=O)[C@]1(C)CCC[C@]2(C)[C@H]3C[C@H]4C(C(C)C)=C[C@]3(CC[C@H]21)[C@@H]1C(=O)CCC(=O)[C@@H]14`, the growth was 38.7%. With `CN1CCN(CC#CCOC(=O)CNC(=O)[C@]23CCC(C)(C)C[C@H]2C2=CC[C@@H]4[C@@]5(C)CC[C@H](O)C(C)(C)[C@@H]5CC[C@@]4(C)[C@]2(C)CC3)CC1`, the growth is 81.3%. Consider `Nc1cc(N)c(S(=O)(=O)O)cc1N=Nc1cc([N+](=O)[O-])ccc1O`, for which the growth was 93.4%. Regarding `COc1ccc2c(c1)Oc1nc(N)c(C#N)c(N)c1C2Sc1ccc(SC)cc1` (stereo not drawn), the growth was -39.2% (active). The same measure for `CO[C@@]12C=C[C@@]34CCC(=O)N3c3ccccc3[C@@H](O1)C4C2`: 96.9%; for `COc1cc(NC(=O)Nc2cnc(Nc3ccc(N4CCOCC4)cc3)nc2Oc2ccc(F)cc2)cc(OC)c1`: 91%; for `C/C(=N/Nc1nc2ccccc2n1C)c1ccccn1`: -39.4% (active). In the case of `Cc1cccc(C)c1NC(=O)CN(CC(C)C)CC(O)COc1ccccc1` (stereo not drawn), the growth is 95.3%. Consider `COC(=O)c1ccc2c(c1)NC(=O)[C@@H]1CCCN21`, for which the growth is 88.5%. As for `O=C1c2ccccc2C(=O)c2c1oc1c2c(=O)[nH]c2ccc(Cl)cc21`, the growth was 11.1%. In the case of `COc1cc(NC(=O)Nc2cnc(Nc3ccc(N4CCOCC4)cc3)nc2Oc2ccc(C(F)(F)F)cc2)cc(OC)c1` it was 95.6%; in that of `COc1ccc(C(=O)c2cc(F)c(F)c(OC)c2F)cc1OC(=O)CCl`, 34.7%; in that of `Nc1c(C(=O)Nc2cccc3ccccc23)sc2nc3c(cc12)CCCCC3`, 38.4%. In the case of `O=c1[nH]c2ccccc2cc1-c1nc2ccncc2[nH]1` it was 82.1%; in that of `C=C1C(=O)O[C@H]2[C@H]1CC/C(COC(=O)NCc1nc3ccccc3[nH]1)=C\CC[C@@]1(C)O[C@@H]21`, 75.9%. As to `Cc1cccc(C)c1NCc1nnc(-c2ccco2)o1`, the growth was 93.5%. For `Nc1c(C(=O)Nc2ccccn2)sc2nc3c(cc12)CCCC3`, the growth was 41.5%. In the case of `Cc1c(Cl)cccc1NC(=O)c1sc2nc3c(cc2c1N)CCCCC3` it was 41.8%; in that of `CCSc1nc(Cl)c(C#N)c(-c2ccc(F)cc2)n1`, 87.1%.

As for `CCc1n(Cc2ccc3ccccc3c2)c2ccccc2[n+]1Cc1ccc2ccccc2c1`, the growth is 63.7%. The same measure for `NC(=O)CN1C(=O)c2ccccc2C1=O`: 103%; for `O=C1C(=O)c2c(nc3ccc(C(F)(F)F)cn23)-c2ccccc21`: -65.4% (active); for `COc1cccc(NC(=O)Nc2ccc(Nc3ncnc4[nH]c(C)c(C)c34)cc2)c1`: 99.7%.

For `NC(=O)c1ccc2nc3c(n2c1)C(=O)C(=O)c1ccccc1-3`, the growth was -78.4% (active).

On to `O=C(O)c1cc(N=Nc2ccc(-c3ccc(N=Nc4c(S(=O)(=O)O)cc5ccc(Nc6ccccc6)cc5c4O)cc3)cc2)ccc1O`, for which the growth is 95.6%.

As to `C=C1C(=O)O[C@H]2[C@H]1CCC(/C=N/c1ncc(Br)cc1N)=C\CC[C@@]1(C)O[C@@H]21`, the growth was -75.3% (active). `Cc1nc2sc(C(=O)Nc3ccccc3Cl)c(N)c2cc1C(C)O` (stereo not drawn): the growth was 74.5%. The same measure for `COc1ccc(/C=C/C(=O)c2ccc(NC(=O)CSc3nnc(-c4ccc(OC)c(OC)c4)n3-c3ccccc3)cc2)cc1`: -87.5% (active); for `O=c1c2ccccc2n(CC(O)CN2CCCC2)c2c(Br)cccc12` (stereo not drawn): 96.6%; for `O=C(CCCCCCCCC(=O)Nc1cccc(C2=NCCN2)c1)Nc1cccc(C2=NCCN2)c1`: 98.7%. In the case of `Cc1ccc(C(=O)/C(=C/c2ccc([N+](=O)[O-])cc2)S(=O)Cc2ccccc2)cc1` (stereo not drawn), the growth was -82.1% (active). Regarding `COc1ccc(-c2nc(C#N)c(NCC(c3ccc(Cl)cc3)N3CCCCC3)o2)cc1` (stereo not drawn), the growth is 93.8%. For the compound `O=C1CC(c2ccc(O)c(O)c2)Oc2cc(O)c([C@@H]3O[C@H](CO)[C@@H](O)[C@H](O)[C@H]3O)c(O)c21` (stereo partly drawn), the growth is 104%. Regarding `CCCn1c2cc(OCc3cn(-c4ccc(Cl)cc4)nn3)ccc2c2ccnc(C)c21`, the growth is 65.1%. In the case of `COc1ccccc1C(=O)/C=C/c1cc2cccc(OC)c2[nH]c1=O` it was -63.5% (active); in that of `O=[N+]([O-])c1ccc(N=Nc2c(O)c(N=Nc3cc([N+](=O)[O-])cc([N+](=O)[O-])c3O)cc(N=Nc3cc(S(=O)(=O)O)cc4cc(S(=O)(=O)O)cc(O)c34)c2O)cc1`, 90.1%. Take `COc1cc(N=Nc2cc(S(=O)(=O)O)cc3cc(S(=O)(=O)O)cc(O)c23)c(C)cc1N=Nc1c(S(=O)(=O)O)cc2cc(Nc3ccccc3)ccc2c1O`: the growth is 99.4%. For the compound `C=C1C(=O)O[C@H]2[C@H]1CC/C(COC(=O)/C=C/c1cccnc1)=C\CC[C@@]1(C)O[C@@H]21`, the growth was 30.7%.
